# About 3,900 (1.3%) of roughly 310,000 compounds were called active.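 How the source made its calls: active means compounds whose thallium flux B-score, printed positive for inhibition, exceeds three library SD while starting fluorescence stays within three; inactive means the rest.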 The sample as a whole holds a higher share of actives than the screen did.
# Target: Potassium voltage-gated channel subfamily KQT member 1 (Homo sapiens) (UniProt P51787)
# Experiment: inhibitors of human KCNQ1 channel, primary screen, cell-based, thallium flux, high-throughput (AID 2642);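 further: channel opened by potassium depolarization with thallium stimulus after 20 min compound exposure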
# Conditions: CHO-K1 KCNQ1, FluxOR thallium flux fluorescence, at 10 µM; stronger effect = higher value
# Chain of Potassium voltage-gated channel subfamily KQT member 1 (Homo sapiens) (P51787 whole entry, looked up): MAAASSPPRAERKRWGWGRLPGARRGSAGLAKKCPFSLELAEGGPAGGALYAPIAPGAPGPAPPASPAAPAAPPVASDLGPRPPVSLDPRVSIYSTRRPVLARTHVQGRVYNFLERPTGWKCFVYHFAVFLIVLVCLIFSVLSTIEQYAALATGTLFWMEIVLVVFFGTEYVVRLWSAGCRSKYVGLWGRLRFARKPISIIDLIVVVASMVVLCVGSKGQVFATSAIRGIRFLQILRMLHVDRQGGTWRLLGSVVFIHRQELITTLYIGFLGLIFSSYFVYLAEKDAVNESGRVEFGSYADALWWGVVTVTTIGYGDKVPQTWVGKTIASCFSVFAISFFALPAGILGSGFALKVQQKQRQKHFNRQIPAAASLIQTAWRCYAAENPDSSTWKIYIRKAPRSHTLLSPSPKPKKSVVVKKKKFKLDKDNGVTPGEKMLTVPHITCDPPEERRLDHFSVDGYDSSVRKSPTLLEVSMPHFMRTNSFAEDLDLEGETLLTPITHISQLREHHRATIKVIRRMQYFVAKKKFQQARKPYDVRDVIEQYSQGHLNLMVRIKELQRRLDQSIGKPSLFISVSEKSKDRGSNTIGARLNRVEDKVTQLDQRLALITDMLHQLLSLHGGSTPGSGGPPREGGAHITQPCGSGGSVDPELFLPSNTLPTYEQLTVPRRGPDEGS
row,Compound,B-score
1,O=C(COC(=O)c1ccc(S(=O)(=O)N2CCc3ccccc3C2)cc1)NC(=O)NCc1ccco1,inactive
2,c1ccc(C2=Nc3cccc4cccc(c34)N2)cc1,inactive
3,Cc1csc(NC(=O)CSc2nnc(-c3cccnc3)o2)n1,inactive
4,Cc1cc(C)cc(NS(=O)(=O)Cc2ccccc2)c1,inactive
5,Cc1ccc(-n2ncc3c2CCCC3NC(=O)c2cnccn2)cc1C (configuration not stated),inactive
6,O=C(c1ccncc1)N1CCN(S(=O)(=O)c2cc(C(F)(F)F)cc(C(F)(F)F)c2)CC1,6 (active)
7,Fc1ccccc1COc1cccc2cccnc12,inactive
8,CCOC(=O)c1c(NC(=O)CSc2cn(CC)c3ccccc23)sc2c1CCC2,inactive
9,C=CCn1nc(-c2ccccc2)c2c(C)onc2c1=O,inactive
10,CCOC(=O)Cn1c(=O)n(Cc2ccc(OC)cc2)c(=O)c2cccnc21,inactive
11,CSc1nc2ccc(S(=O)(=O)N3CCc4ccccc43)cc2s1,inactive
12,OCC1(Cc2ccccc2C(F)(F)F)CCN(Cc2cccc3cnccc23)CC1,inactive
13,CC(C(=O)NCC1CCCCC1)N(C)Cc1cccc(Cl)c1 (configuration not stated),8 (active)
14,O=C1OC(OC(=O)c2ccccc2Br)C(N2CCOCC2)=C1Cl (configuration not stated),inactive
15,Cc1nc([N+](=O)[O-])nn1C12CC3CC(CC(Br)(C3)C1)C2,inactive
16,Cc1cccc(NC(=S)Nc2ccc(Cl)c(Cl)c2)c1,7 (active)
17,COCc1cc(C)n(CC(=O)NCC2CCCO2)c(=O)c1C#N (configuration not stated),6 (active)
18,O=C(O)Cc1ccc(NC(=O)Nc2cccc3ccccc23)cc1,inactive
19,CCCCCCCCCCOC(=O)Cn1c(COc2ccc(C)cc2)[n+](C)c2ccccc21,inactive
20,Cc1cccc(NC(=O)c2cccnc2Cl)n1,inactive
21,CSC1=N/C(=C\C=C\c2cccs2)C(=O)S1,inactive
22,COC(=O)c1cc(NC(=O)c2ccco2)ccc1N1CCOCC1,inactive
23,COc1c(C)cc(C(=O)C2CCCN(S(=O)(=O)c3c(C)noc3C)C2)cc1C (configuration not stated),inactive

row,Compound,B-score
1,COC(=O)CNS(=O)(=O)c1ccc(OC)cc1,inactive
2,CCOC(=O)c1nc(C)n(-c2ccc(Cl)cc2Cl)n1,inactive
3,COCCOC1CCN(C(=O)c2ccc(OC)c(OC3CCN(C(C)C)CC3)c2)CC1,inactive
4,CC(c1nnc(SCC(=O)Nc2sccc2C#N)n1-c1ccc(Cl)cc1)N(C)C (configuration not stated),inactive
5,COc1ccc(/C=C2\CCCC3C2=NN(C(=O)c2scnc2C)C3c2ccc(OC)cc2)cc1 (configuration not stated),8 (active)
6,CC(NCC(=O)Nc1cc(Cl)cc(Cl)c1)c1ccccc1 (configuration not stated),inactive
7,O=C(COC(=O)/C(=C/c1cccs1)c1cccs1)NCc1ccccc1Cl,7 (active)
8,CN(C)S(=O)(=O)c1cccc(NC(=O)COC(=O)C2(c3ccccc3F)CCCC2)c1,inactive
9,CCc1ccccc1NC(=O)c1ccc2snnc2c1,inactive
10,CCOc1ccc(C(=O)NCC(=O)N2CCCCCCC2)cc1OCC,inactive
11,CCCCn1c(SCc2ncc(-c3ccccc3)o2)nc2cc(S(N)(=O)=O)ccc21,inactive
12,COc1ccc(N2CC(C(=O)N[C@@H](C)C(=O)N3CCCCC3)CC2=O)cc1 (some centres not stated),inactive
13,O=C(Nc1ccc(F)cc1)c1cccnc1N1CCOCC1,10 (active)
14,CN(c1cccc(NC(=O)Nc2ccc(Cl)cc2)c1)S(C)(=O)=O,10 (active)
15,O=C(Nc1cccc(F)c1)NC1CCCCCCC1,inactive
16,CN(C(=O)CCNC(=O)Cn1ccc2ccccc2c1=O)c1ccc(Br)cc1,inactive
17,CC1CCCN(C(C(=O)Nc2ccc(C(C)C)cc2)c2ccc3c(c2)OCO3)C1 (configuration not stated),7 (active)
18,O=C(Nc1nnc(S(=O)(=O)N2CCOCC2)s1)c1cccc(Br)c1,inactive
19,O=c1c2c(nc3cc(-c4cccc(Cl)c4)[nH]n13)CCCC2,inactive
20,Cc1cccc(OCC(=O)Nc2ccc(NC(=O)c3ccco3)c(C)c2)c1,inactive
21,COc1ccc(/C=C2\SC(=O)N(CCC(=O)NCCCn3ccnc3)C2=O)cc1,inactive
22,S=C(NCc1ccc(Cl)cc1)NC1CCCCC1,inactive
23,c1ccc(-c2ccc3c(c2)NC(C2Nc4cc(-c5ccccc5)ccc4O2)O3)cc1 (configuration not stated),inactive

row,Compound,B-score
1,CN1C(=O)c2cccc3c(N)ccc(c23)C1=O,inactive
2,O=c1cc(O)nc(SCc2ccccc2Cl)[nH]1,inactive
3,Cc1nn(CC(=O)NCC2CCCO2)c(=O)c2cc3ccccc3n12 (configuration not stated),inactive
4,CC[C@@]12C(=O)N(c3ccccc3)C(=O)N1[C@H](c1ccc(Br)cc1)[C@@H]1C(=O)N(C(C)(C)C)C(=O)[C@@H]12,inactive
5,O=S(=O)(c1cccc2nonc12)N1CCN(c2cccc(Cl)c2)CC1,inactive
6,O=C(Nc1ccccc1)Nc1ccccc1C(=O)NCc1ccco1,inactive
7,COc1ccc(CNc2ccc3c(c2)CCC3)cc1OC,inactive
8,Cc1ccc2c(Cl)c(C(=O)Nc3nn[nH]n3)sc2c1,inactive
9,O=C(NC(=S)Nc1ccccc1C(=O)O)c1ccc(-c2ccc(Br)cc2)o1,7 (active)
10,Cc1ccc(-c2noc(CN3CCN(Cc4ccccc4)CC3)n2)cc1,inactive
11,CNC(=S)N1N=C(c2ccccc2)CC1c1ccc(Br)cc1 (configuration not stated),inactive
12,Cc1ccc(C(=O)OCC(=O)NC(=O)Cc2ccccc2)c(O)c1,inactive
13,Cc1ccccc1Cn1c(=O)[nH]c2ccccc21,inactive
14,CCC(C)N1C(=O)S/C(=C/c2ccc(Sc3nc4ccccc4[nH]3)o2)C1=O (configuration not stated),13 (active)
15,CCOC(=O)/C(C#N)=C/c1ccc(N2CCN(Cc3ccccc3)CC2)cc1,inactive
16,COC(=O)c1ccc(CN2CCCC(C(=O)Nc3cccc(-n4cnnn4)c3)C2)cc1 (configuration not stated),inactive
17,CCOC(=O)c1sc(NC(=O)CSc2nc(C)cc(C(F)(F)F)n2)c(C#N)c1C,inactive
18,CC(=O)c1ccc(NC(=O)C2CCCN2S(=O)(=O)c2cccs2)cc1 (configuration not stated),inactive
19,CCCCCC(O)c1cccc(OCc2ccc3ccccc3n2)c1 (configuration not stated),6 (active)
20,CCOC(=O)C1CCN(C(=O)C2CCN(S(=O)(=O)CC)CC2)CC1,inactive
21,COc1ccc(C(=O)C2CCCN(Cc3ccc4nonc4c3)C2)c(C)c1 (configuration not stated),inactive

# Source: PubChem BioAssay AID2642 (Johns Hopkins Ion Channel Center, 2010)
